Over roughly 2,900 compounds, “NF-kB SEAP reporter activity, fold change vs agonist alone” has its median near 0.99; the highest 2% begin near 2.6. The sample as a whole holds a higher share of the highest values than the screen did.

In test [1] the test system is RAW-Dual. As to the kind of experiment: NF-kB SEAP reporter activity, fold change vs agonist alone; higher = enhanced NF-kB activity. Summed up: (§1)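 Supernatant from RAW-Dual macrophages was read after 20 hours for IRF by QuantiLuc luminescence and for NF-κB by QuantiBlue absorbance at 620 nm. The cells (50,000 cells/well in DMEM, 384-well plates, 37 °C, 5% CO2) had received 50 nL of library stock by pin tool and, 1 h later, a PRR agonist. Reporter activity is expressed relative to agonist-alone wells as fold change, and wells were flagged cytotoxic if IncuCyte confluency was under 70% of agonist controls in both mask sets.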

Test [2] relates to RAW-Dual. As to the kind of experiment: NF-kB SEAP reporter activity, fold change vs agonist alone; cytotoxicity flag (confluency mask): not cytotoxic; higher = enhanced NF-kB activity. Summed up:
as §1

Test [3] deals with RAW-Dual. As to the kind of experiment: NF-kB SEAP reporter activity, fold change vs agonist alone; cytotoxicity flag (confluency mask): cytotoxic (confluency <70% of control); higher = enhanced NF-kB activity. Summed up: as §1
Setting [4] is: library stock concentration (final ~1000-fold dilution): 10 mM, cytotoxicity flag (confluency mask): not cytotoxic, agonist: Imiquimod (TLR7) […].
[5] abbreviates: library stock concentration (final ~1000-fold dilution): 10 mM, cytotoxicity flag (confluency mask): not cytotoxic, agonist: MPLA (TLR4) […].
Setting [6] is: library stock concentration (final ~1000-fold dilution): 10 mM, cytotoxicity flag (confluency mask): cytotoxic (confluency <70% of control), agonist: Imiquimod (TLR7) […].
Setting [7] is: library stock concentration (final ~1000-fold dilution): 10 mM, cytotoxicity flag (confluency mask): cytotoxic (confluency <70% of control), agonist: MPLA (TLR4) […].
Where [8] appears, read: agonist: ODN 1826 (TLR9) 0.5 ug/mL.
Where [9] appears, read: agonist: Pam2CSK4 (TLR2/6) 0.1 ug/mL.
Setting [10] is: agonist: Pam3CSK4 (TLR2/1) 0.1 ug/mL.
The mark [11] stands for this setting: library stock concentration (final ~1000-fold dilution): 2 mM, cytotoxicity flag (confluency mask): not cytotoxic, agonist: Imiquimod (TLR7) […].
[12] abbreviates: library stock concentration (final ~1000-fold dilution): 2 mM, cytotoxicity flag (confluency mask): not cytotoxic, agonist: MPLA (TLR4) […].

Consider `COC(=O)c1sccc1S(=O)(=O)Nc1ccc(Nc2ccccc2)cc1OC`, for which the “NF-kB SEAP reporter activity” value with RAW-Dual [1] (setting [4]) worked out at 1.07; in the test with RAW-Dual [1] (setting [5]) it was 1.11.

For the molecule `COc1cc(NS(C)(=O)=O)ccc1Nc1c2ccccc2nc2ccccc12.Cl`, the “NF-kB SEAP reporter activity” value in the test with RAW-Dual [1] (setting [6]) was 2.58; with RAW-Dual [1] (setting [7]) it was 2.51.

On to `COS(=O)(=O)[O-].COc1cccc2c1nc1ccccc1[n+]2C`, for which the “NF-kB SEAP reporter activity” value came out at 0.838 in the test on RAW-Dual [1] (setting [6]) and 0.899 in the test on RAW-Dual [1] (setting [7]).

For `CC1(C)OC(=O)C=CC2(C)C1CC(=O)C1(C)C2CCC2(C)C(c3ccoc3)OC(=O)C3OC321` (centres undefined), the entries for the “NF-kB SEAP reporter activity” value in the test with RAW-Dual [1] (setting [4]) and in the test on RAW-Dual [1] (setting [5]) were 0.98 and 1.03, respectively.

Take `CC1(C)OC(=O)C=CC2(C)C1CC(=O)C1(C)C2CCC2(C)C(c3ccoc3)OC(=O)C3OC321` (centres undefined) (library stock concentration (final ~1000-fold dilution): 10 mM): the “NF-kB SEAP reporter activity” value turned out to be 1.04 in the test on RAW-Dual [2] (agonist: LPS (TLR4) 0.1 ug/mL), 0.875 in the test with RAW-Dual [2] (setting [8]), 1.02 in the test on RAW-Dual [2] (setting [9]) and 1.08 with RAW-Dual [2] (setting [10]).

Turning to `c1cncc(-c2c[nH]nn2)c1` (library stock concentration (final ~1000-fold dilution): 10 mM), the “NF-kB SEAP reporter activity” value with RAW-Dual [2] (agonist: LPS (TLR4) 0.1 ug/mL) was determined as 1.17; in the test on RAW-Dual [2] (setting [8]) it was 0.863; with RAW-Dual [2] (setting [9]) it was 1.02; in the test with RAW-Dual [2] (setting [10]) it was 1.05.

As for `c1cncc(-c2c[nH]nn2)c1`, the “NF-kB SEAP reporter activity” value in the test with RAW-Dual [1] (setting [4]) is 0.995; with RAW-Dual [1] (setting [5]), 0.972.

As for `CCCC1CC(C(=O)NC(C(C)Cl)C2OC(SC)C(O)C(O)C2O)N(C)C1.Cl` (centres undefined) (library stock concentration (final ~1000-fold dilution): 10 mM), the “NF-kB SEAP reporter activity” value in the test with RAW-Dual [2] (agonist: LPS (TLR4) 0.1 ug/mL) amounted to 1.11; with RAW-Dual [2] (setting [8]) it was 1.04; with RAW-Dual [2] (setting [9]), 1.06; in the test with RAW-Dual [2] (setting [10]) it was 1.08.

Turning to `CCCC1CC(C(=O)NC(C(C)Cl)C2OC(SC)C(O)C(O)C2O)N(C)C1.Cl` (centres undefined), the “NF-kB SEAP reporter activity” value in the test with RAW-Dual [1] (setting [4]) was 0.95; in the test with RAW-Dual [1] (setting [5]), 1.06.

With `CCCCCCCCCCCCCCCCCC[N+](C)(C)C`, the “NF-kB SEAP reporter activity” value in the test with RAW-Dual [1] (setting [7]) was 1.75.

As to `CCCCCCCCCCCCCCCCCC[N+](C)(C)C` (library stock concentration (final ~1000-fold dilution): 10 mM), the “NF-kB SEAP reporter activity” value in the test on RAW-Dual [3] (agonist: LPS (TLR4) 0.1 ug/mL) was 0.996; with RAW-Dual [3] (setting [8]), 1.37; with RAW-Dual [3] (setting [9]) it was 0.699; in the test with RAW-Dual [3] (setting [10]), 0.534.

Regarding `c1ccc(-c2n[nH]cc2-c2ccnc3ccccc23)nc1` (library stock concentration (final ~1000-fold dilution): 2 mM), the “NF-kB SEAP reporter activity” value was found to be 2.19 in the test with RAW-Dual [2] (agonist: LPS (TLR4) 0.1 ug/mL), 1.01 with RAW-Dual [2] (setting [8]), 0.992 in the test with RAW-Dual [2] (setting [9]) and 0.919 in the test on RAW-Dual [2] (setting [10]).

Consider `Cc1cccc(-c2nn3c(c2-c2ccnc4ccc(C(N)=O)cc24)CCC3)n1`, for which the “NF-kB SEAP reporter activity” value is 1.13 in the test on RAW-Dual [1] (setting [4]) and 1.48 in the test on RAW-Dual [1] (setting [5]).

On to `c1ccc(-c2nn3c(c2-c2ccnc4cc(OCCN5CCOCC5)ccc24)CCC3)nc1`, for which the “NF-kB SEAP reporter activity” value in the test with RAW-Dual [1] (setting [11]) is 0.793; in the test with RAW-Dual [1] (setting [12]), 1.27.

`c1ccc(-c2nn3c(c2-c2ccnc4cc(OCCN5CCOCC5)ccc24)CCC3)nc1` (library stock concentration (final ~1000-fold dilution): 2 mM): the “NF-kB SEAP reporter activity” value in the test on RAW-Dual [2] (agonist: LPS (TLR4) 0.1 ug/mL) was determined as 2.87; in the test with RAW-Dual [2] (setting [8]), 1.07; in the test with RAW-Dual [2] (setting [9]), 1.05; with RAW-Dual [2] (setting [10]), 1.01.

As to `c1ccc(-c2n[nH]cc2-c2ccnc3ccccc23)nc1`, the “NF-kB SEAP reporter activity” value came to 0.961 in the test on RAW-Dual [1] (setting [11]) and 1.15 in the test with RAW-Dual [1] (setting [12]).

For the molecule `Cc1cccc(-c2nn3c(c2-c2ccnc4ccc(C(N)=O)cc24)CCC3)n1` (library stock concentration (final ~1000-fold dilution): 10 mM), the “NF-kB SEAP reporter activity” value is 1.59 with RAW-Dual [2] (agonist: LPS (TLR4) 0.1 ug/mL), 1.03 in the test on RAW-Dual [2] (setting [8]), 1.05 in the test on RAW-Dual [2] (setting [9]) and 1.21 with RAW-Dual [2] (setting [10]).

Take `Cc1cc(C)cc(Oc2ccc(CNC(=O)C(C)N)cc2C)c1` (centres undefined) (library stock concentration (final ~1000-fold dilution): 10 mM): the “NF-kB SEAP reporter activity” value in the test on RAW-Dual [2] (agonist: LPS (TLR4) 0.1 ug/mL) was 1.3; with RAW-Dual [2] (setting [8]), 0.9; in the test with RAW-Dual [2] (setting [9]), 0.484; in the test with RAW-Dual [2] (setting [10]), 0.732.

With `Cc1cc(C)cc(Oc2ccc(CNC(=O)C(C)N)cc2C)c1` (centres undefined), the “NF-kB SEAP reporter activity” value in the test on RAW-Dual [1] (setting [4]) turned out to be 1.24; in the test with RAW-Dual [1] (setting [5]), 1.3.

In the case of `CC(C)=CCC/C(C)=C/CC/C(C)=C/CC/C=C(\C)CC/C=C(\C)CCC=C(C)C`, the entries for the “NF-kB SEAP reporter activity” value in the test on RAW-Dual [1] (setting [4]) and in the test with RAW-Dual [1] (setting [5]) were 0.926 and 1.01, respectively.

As for `CC(C)=CCC/C(C)=C/CC/C(C)=C/CC/C=C(\C)CC/C=C(\C)CCC=C(C)C` (library stock concentration (final ~1000-fold dilution): 10 mM), the “NF-kB SEAP reporter activity” value in the test with RAW-Dual [2] (agonist: LPS (TLR4) 0.1 ug/mL) was 1.34; in the test with RAW-Dual [2] (setting [8]), 1.09; in the test on RAW-Dual [2] (setting [9]) it was 1.14; in the test on RAW-Dual [2] (setting [10]), 1.12.

The values above are taken from the supplement of paper PMC10037445.
